Data taken from PubChem BioAssay AID1159580 (chemical genetic matrix, 2015).
The whole screen tested about 5,500 compounds, of which about 2,000 (36%) were called active. About 18% were inconclusive and are not listed. No stated cut-off is given here; in the data, active means normalized growth mostly below about 0.91 (no sharp cut-off); inconclusive means no clear call, values can overlap the other calls; inactive means mostly above about 0.92. The list shows a part of the results.

Test: chemical genetic growth profiling, strain panel (AID 1159580);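 further: tested at 20 µM; growth read once vehicle control cultures reached saturation at 30 °C; 1 = growth at the plate median or of vehicle wells; lower values mean less growth of the strain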
Conditions: S. cerevisiae deletion strains, growth OD

Measured: normalized growth

CCOc1ccc2c(c1)C(C)=CC(C)(C)N2
inactive: locus YAL013W, strain DEP1, active compounds read low 0.99 | locus YAL021C, strain ccr4, active compounds read low 0.99 | locus YAL026C, strain drs2, active compounds read low 0.983 | locus YAL030W, strain snc1, active compounds read low 0.996 | locus YBL061C, strain skt5, active compounds read low 0.988 | locus YBR009C, strain hhf1, active compounds read low 0.996 | locus YBR021W, strain FUR4, active compounds read low 0.983 | locus YBR023C, strain chs3, active compounds read low 0.994 | locus YBR171W, strain sec66, active compounds read low 0.982 | locus YBR229C, strain ROT2, active compounds read low 0.986 | locus YBR231C, strain swc5, active compounds read low 0.991 | locus YBR279W, strain paf1, active compounds read low 0.99 | locus YCL011C, strain gbp2, active compounds read low 0.989 | locus YCL016C, strain dcc1, active compounds read low 0.995 | locus YCL029C, strain bik1, active compounds read low 0.959 | locus YCL061C, strain MRC1, active compounds read low 0.994 | locus YCL069W, strain vba3, active compounds read low 0.987 | locus YCR088W, strain abp1, active compounds read low 0.983 | locus YDL005C, strain med2, active compounds read low 0.974 | locus YDL035C, strain GPR1, active compounds read low 1.01 | locus YDL040C, strain nat1, active compounds read low 0.987 | locus YDL074C, strain BRE1, active compounds read low 0.973 | locus YDL101C, strain DUN1, active compounds read low 0.976 | locus YDL134C, strain PPH21, active compounds read low 0.983 | locus YDL185W, strain tfp1, active compounds read low 0.977 | locus YDL192W, strain arf1, active compounds read low 0.984 | locus YDR001C, strain nth1, active compounds read low 0.986 | locus YDR069C, strain doa4, active compounds read low 0.995 | locus YDR101C, strain arx1, active compounds read low 0.984 | locus YDR137W, strain rgp1, active compounds read low 1.01 | locus YDR150W, strain NUM1, active compounds read low 0.993 | locus YDR159W, strain sac3, active compounds read low 0.989 | locus YDR162C, strain NBP2, active compounds read low 0.99 | locus YDR195W, strain ref2 0.98 | locus YDR297W, strain sur2, active compounds read low 0.989 | locus YDR318W, strain mcm21, active compounds read low 0.987 | locus YDR334W, strain swr1, active compounds read low 0.975 | locus YDR335W, strain msn5, active compounds read low 0.995 | locus YDR388W, active compounds read low 0.984 | locus YDR392W, strain spt3, active compounds read low 0.95 | locus YDR502C, strain sam2, active compounds read low 0.993 | locus YEL003W, strain gim4, active compounds read low 0.992 | locus YEL037C, strain rad23, active compounds read low 0.984 | locus YEL061C, strain CIN8 (second series), active compounds read low 0.99 | locus YEL061C, strain CIN8, active compounds read low 0.997 | locus YER015W, strain faa2, active compounds read low 0.99 | locus YER016W, strain bim1, active compounds read low 0.999 | locus YER110C, active compounds read low 0.979 | locus YER111C, strain swi4, active compounds read low 0.982 | locus YER155C, strain BEM2 (second series), active compounds read low 0.98 | locus YER155C, strain BEM2, active compounds read low 0.989 | locus YER167W, strain BCK2, active compounds read low 1 | locus YFR010W, strain ubp6, active compounds read low 0.977 | locus YGL078C, strain dbp3, active compounds read low 0.991 | locus YGL086W, strain mad1, active compounds read low 1 | locus YGL167C, strain pmr1, active compounds read low 0.978 | locus YGL173C, strain kem1, active compounds read low 0.98 | locus YGL227W, strain vid30, active compounds read low 0.98 | locus YGL240W, strain doc1, active compounds read low 0.985 | locus YGL248W, strain PDE1, active compounds read low 0.985 | locus YGL253W, strain hxk2, active compounds read low 0.984 | locus YGR078C, strain PAC10, active compounds read low 0.981 | locus YGR135W, strain pre9, active compounds read low 0.974 | locus YGR229C, strain SMI1, active compounds read low 1.01 | locus YGR252W, strain gcn5, active compounds read low 1.07 | locus YHR013C, strain ard1, active compounds read low 0.977 | locus YHR027C, strain rpn1, active compounds read low 0.979 | locus YHR030C, strain SLT2, active compounds read low 0.994 | locus YHR079C, strain IRE1 (second series), active compounds read low 0.975 | locus YHR094C, strain hxt1, active compounds read low 0.988 | locus YHR129C, strain ARP1, active compounds read low 0.987 | locus YHR142W, strain chs7, active compounds read low 0.98 | locus YHR200W, strain rpn10, active compounds read low 0.978 | locus YIL066C, strain RNR3, active compounds read low 0.974 | locus YIL073C, strain SPO22, active compounds read low 0.981 | locus YIL125W, strain kgd1, active compounds read low 0.998 | locus YIR030C, strain dcg1, active compounds read low 0.981 | locus YJL092W, strain hpr5, active compounds read low 0.986 | locus YJL095W, strain BCK1 (second series), active compounds read low 0.99 | locus YJL095W, strain BCK1, active compounds read low 0.971 | locus YJL115W, strain asf1, active compounds read low 0.984 | locus YJL129C, strain trk1, active compounds read low 0.996 | locus YJL134W, strain LCB3, active compounds read low 0.994 | locus YJL154C, strain vps35, active compounds read low 0.98 | locus YJL164C, strain tpk1, active compounds read low 0.993 | locus YJL166W, strain qcr8, active compounds read low 1 | locus YJL168C, strain set2, active compounds read low 0.984 | locus YJL187C, strain SWE1 (second series), active compounds read low 0.964 | locus YJL187C, strain SWE1, active compounds read low 0.988
